Screening data: PubChem, National Center for Advancing Translational Sciences (NCATS)
D3 antag: antagonists of human D3 dopamine receptor; P35462; D3R cells, DiscoveRx beta-arrestin luminescence, antagonist mode; hits give low values; max response, negative = inhibition, %; 360,000 compounds, 2.5% hits; AID 652054; in the data active = max response below about -50%; inconclusive = no clear call, values can overlap the other calls; also: % is scaled to controls: 0 for no effect and ±100 for the full control effect
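Cells plated overnight at 1500 cells/well, then exposed to library compounds with dopamine controls for 90 minutes at 37 degrees C. DiscoveRx reagent added for 30–60 minutes at room temperature; luminescence read, quantitative HTS format.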
IL-1B inflam inh: inhibitors of inflammasome signaling (IL-1 beta secretion) | THP-1 LPS/ATP IL-1B secretion, AlphaLISA, 16 h; hits give low values | activity change, % at 57.5 µM | 360,000 compounds, 4.7% hits; in the data active = activity change below about -50%; inconclusive = mostly about -30% to -49%; also: % is scaled to controls: 0 for no effect and ±100 for the full control effect
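THP-1 cells pretreated 1 hr with compounds (up to 57.5 uM final), then stimulated with LPS (250 ng/mL final) plus ATP (1.25 mM final); secreted IL-1B measured by AlphaLISA after 16 hr, decreased signal indicating inhibition.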
ClpP mod: qHTS Assay for Activators of ClpP. ATP-dependent Clp protease proteolytic subunit (Bacillus subtilis (strain 168)), P80244. purified B. subtilis ClpP, FRET peptide cleavage, 20 min. Potency, µM (titrated, usually from 57.5 µM), inactives show at the top dose activity change, negative = active. 340,000 compounds, 1.9% hits; active = well fitted falling curve with a large enough effect; inconclusive = small, poorly fitted or top-dose-only effect; inactive = no such curve, though single readings can be large or run the other way; also: potency is read from the fitted curve at half-maximal effect; the source files actives as falling curves though it sought activators and does not explain the sign; nearly all actives have a fitted effect of over 65% in size
Target sequence (P80244 whole entry, looked up): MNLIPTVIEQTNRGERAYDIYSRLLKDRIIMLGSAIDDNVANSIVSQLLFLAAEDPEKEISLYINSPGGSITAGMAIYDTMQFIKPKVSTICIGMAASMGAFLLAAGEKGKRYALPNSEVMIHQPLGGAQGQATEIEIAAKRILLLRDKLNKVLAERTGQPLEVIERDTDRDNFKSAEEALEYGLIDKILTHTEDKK
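FRET quenching reversal measured ClpP activation: 10 microg/mL B. subtilis ClpP at pH 8 with the FRET-FV decapeptide, read at 430 nm after 320 nm excitation. The 20-min minus 0-min signal was scaled between DMSO/no-enzyme wells and ADEP (5.8 microM final).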
TDP1 cell noCPT: qHTS for Inhibitors of human tyrosyl-DNA phosphodiesterase 1 (TDP1): qHTS in cells in absence of CPT; DT40 Tdp1-/- hTDP1 cells, no CPT, ATP luminescence, 48 h; Potency, µM (series often up to 46.2 µM), for the others: top-dose activity change, negative = growth inhibition, actives largely listed as inhibitors; 420,000 compounds, 15% hits; AID 686978, 2013; also: potency is read from the fitted curve at half-maximal effect; % is scaled to controls: 0 for no effect and ±100 for the full control effect; nearly all actives have a fitted effect of over 55% in size
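Stably hTDP1-transfected Tdp1-null chicken DT40 cells were treated with library compounds minus camptothecin and grown for at least 48 hr at 37 °C, after which cellular ATP was quantified by luminescence.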
DRD3 agonist: agonists of human D3 dopamine receptor. P35462. D3R DiscoveRx beta-arrestin cells, luminescence, 90 min. max activation, %. 410,000 compounds, 0.58% hits; in the data active = max activation above about 30%; also: 0% is about no effect
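Cells at 1500/well, incubated overnight, then treated with pinned compounds (dopamine as control) for 90 min at 37 degrees C. DiscoveRx reagent added for 30 - 60 minutes at room temperature; luminescence read.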
DT40 TDP1 CPT: DT40-hTDP1 cell growth loss with CPT; chicken DT40 Tdp1-/-;hTDP1 cells + 20 nM CPT, ATP luminescence, 48 h; Potency, µM (top dose mostly 46.2 µM), for the others: top-dose activity change, negative = growth inhibition, actives largely listed as inhibitors; 420,000 compounds, 12% hits; AID 686979; also: potency is read from the fitted curve at half-maximal effect; % is scaled to controls: 0 for no effect and ±100 for the full control effect; nearly all actives have a fitted effect of over 55% in size
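Chicken DT40 Tdp1-/- cells complemented with human TDP1, 400 cells/well, exposed to compounds plus 20 nM camptothecin for at least 48 h at 37 C; viability read as ATP content by CellTiter-Glo luminescence.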
* hit, by the source's call; ? = inconclusive; . = not tested or not shown; ! = a repeat was not active. The list is not random: actives were taken first. Their share in the collection is about 21%. Unless noted, calls follow the shape of the dose curve; as a rule, active = well fitted inhibition curve with a large enough effect; inconclusive = small, poorly fitted or top-dose-only effect; inactive = flat fitted curve, though single readings scatter.

SMILES	D3 antag	IL-1B inflam inh	ClpP mod	TDP1 cell noCPT	DRD3 agonist	DT40 TDP1 CPT
COc1ccc(CCNC(=O)c2cc3sccc3n2Cc2ccc(Cl)cc2)cc1OC	.	.	-24.5%	14.6µM*	-12.5	13µM*
CCCCn1c(N)c(N(CC(C)C)C(=O)c2ccc(-c3ccc(C(C)=O)cc3)o2)c(=O)[nH]c1=O	-11.4	6.4	?	-23.1%	-16.4	-11.8%
COc1cc(/C=C/c2cccc[n+]2C)ccc1OCC(=O)Nc1ccccc1	9.9	-16.9	.	-19.9%	3.9	-30.8%
O=C(CNC(=O)c1ccc2c(c1)OCCO2)N/N=C/c1ccc(O)cc1O	-6.8	9.5	-13.2%	18.4µM*	10.3	?
Cc1cccc(-c2c3c(=O)n(C)c(=O)n(C)c3c3c(C)nc4ccccc4n23)c1	.	.	-14.4%	6.51µM*	5.3	?
O=C(NCc1cccc(F)c1)C1CCC(=O)N(CC2CCCCC2)C1 (centres undefined)	8.2	-5.1	-0.9%	-15.4%	5.5	2.6%
O=C(CCCNc1ccccc1)N/N=C/c1cccs1	-22.2	17.1	.	-19.3%	-1.6	-5.2%
CC(=O)NC1C(OCc2ccccc2)OC2COC(C)(C)OC2C1O (centres undefined)	10.9	11.5	.	7.9%	9.2	1.9%
c1cc2cc(-c3c(-c4ccc5c(c4)OCO5)noc3-c3ccsc3)ccc2[nH]1	0.0	-57.2*	?	3.16µM*!	-14.8	?
Cc1ccnc(NC(=O)c2cccc(S(=O)(=O)N3CCCc4ccccc43)c2)c1	9.2	3.7	0.4%	20.6µM*	-5.5	20.6µM*
COc1ccc(Nc2oc(-c3ccc(COc4cccc(C)c4)o3)nc2C#N)cc1	.	.	4.1%	?	0.6	?
Cc1cc(-c2ccccc2)nc(N(C)NC(=O)c2ccc(Cl)cc2)c1S(C)(=O)=O	-7.8	-26.6	44.4%	20.6µM*	-11.3	14.6µM*
Cc1cccn2cc(-c3ccc(F)cc3)nc12	11.2	6.9	17.8µM*	?	1.4	-16.0%
CCOC(=O)C1CCCN(S(=O)(=O)c2ccc3[nH]c(=O)ccc3c2)C1 (centres undefined)	.	.	-15.3%	-51.6%	3.3	-26.4%
Cc1csc(NC(=O)c2cc3c(C)nn(Cc4ccccc4Cl)c3s2)n1	17.9	6.1	-12.7%	16.4µM*	0.5	?
Cn1c(=O)cc(Nc2ccccc2)[nH]c1=O	-9.6	28.2	-0.6%	-17.6%	4.3	-16.2%
COc1ccc2nc(-c3ccccc3)cc(C(=O)N3CCC3)c2c1	-18.4	-17.9	4.6%	16.4µM*	-6.4	23.1µM*
O=C(c1ccc(-c2ccccc2)cc1)N1CCCC1	26.0	1.3	-1.4%	-27.5%	-4.1	-2.2%
CCOC(=O)c1[nH]c2ccc(OC)cc2c1NC(=O)c1nonc1C	0.0	-25.0	-4.0%	?	-5.9	-27.1%
CCNc1ccc(C(=O)OCC(=O)NC(C)c2ccccc2)cc1[N+](=O)[O-] (centres undefined)	-12.4	0.0	1.0%	-28.8%	-2.2	0.6%
COc1ccc(/C=C(\C#N)C(=O)NC(C)c2ccccc2)cc1O (centres undefined)	8.2	-86.7*	.	?	-3.0	-25.1%
COc1ccc(NC(=S)Nc2ccccc2)cn1	-3.2	-10.8	-14.8%	7.8%	-1.7	11.4%
Nc1ccc(Oc2ccc([N+](=O)[O-])cc2[N+](=O)[O-])cc1	-10.6	4.2	-0.5%	?	5.4	18.4µM*
COC(=O)[C@@]1(Cc2ccc(OC)cc2)[C@H]2c3cc(C(=O)N4CCCC4)n(Cc4ccsc4Br)c3C[C@H]2CN1C(=O)c1ccccc1	0.0	.	-3.3%	?	-8.2	?
